Source: PubChem (several laboratories)
aDG glyco up: alpha-DG glycosylation activation. activation, % at 10 µM. hit rate 0.22% among 360,000. Pro5-aDG cells, alpha-DG glycosylation AlphaScreen (IIH6); 0% Pro5, 100% B10-LARGE cell signal;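 active = activation of at least 8% versus controls, or a plate z-score of at least 8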;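 note: Pro5 are CHO cells carrying HIG-tagged alpha-DG that lacks glycosylation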
FAS TE block: blocks the thioesterase domain of human fatty acid synthase; P49327; recombinant FAS-TE, OMFH fluorogenic substrate, fluorescence endpoint; inhibition, % at 15 µM; hit rate 0.67% among 360,000; AID 602261;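 active = compounds whose normalised, plate-corrected inhibition of enzyme fluorescence in the single-dose primary screen is 50% or more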
ADAM17 inh: inhibitors of human ADAM17; AID 720648; hit rate 0.83% among 370,000; P78536; recombinant ADAM17, EDANS/DABCYL FRET peptide cleavage; inhibition, % at 6.95 µM;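 active = inhibition above the mean of compounds lying between control limits plus 3 SD, set per campaign, cut at about 8.5% in these data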
NR3A LBD binder: modulators (binders) of human NR3A ligand-binding domain | NR3A LBD differential scanning fluorimetry, Tm shift; 0% = protein alone, 100% = glycine-bound protein | Tm shift relative to glycine control, % at 25 µM | hit rate 2.5% among 340,000 | AID 1259313;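 active = melting temperature shift of at least 10% of the positive control shift, at one fixed dose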
ADAM10 inh: inhibitors of human ADAM10; recombinant ADAM10, EDANS/DABCYL FRET peptide cleavage, 3 h; hit rate 0.62% among 370,000; inhibition, % at 7 µM; O14672;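 active = inhibition above a per-campaign cutoff equal to the mean of compounds falling between control-based bounds plus 3 SD, cut at about 20% in these data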
Target sequence (O14672 214-748 limits assumed): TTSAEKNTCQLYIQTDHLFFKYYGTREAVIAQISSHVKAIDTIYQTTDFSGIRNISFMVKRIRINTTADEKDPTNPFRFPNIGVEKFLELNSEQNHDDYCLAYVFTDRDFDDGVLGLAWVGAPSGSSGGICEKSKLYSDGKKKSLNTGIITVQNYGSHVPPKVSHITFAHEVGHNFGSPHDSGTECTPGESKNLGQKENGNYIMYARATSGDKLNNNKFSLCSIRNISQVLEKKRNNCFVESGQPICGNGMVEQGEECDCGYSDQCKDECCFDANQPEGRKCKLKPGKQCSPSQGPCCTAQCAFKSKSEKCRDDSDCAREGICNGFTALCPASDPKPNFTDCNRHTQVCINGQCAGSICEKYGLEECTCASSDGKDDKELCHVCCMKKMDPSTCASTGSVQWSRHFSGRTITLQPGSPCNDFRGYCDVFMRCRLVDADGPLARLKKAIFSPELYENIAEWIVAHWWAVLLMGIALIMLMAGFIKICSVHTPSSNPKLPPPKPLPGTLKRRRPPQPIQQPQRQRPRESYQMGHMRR
Each line names hits and unclear results; the compound was inactive in the other large screens. In the library only some 4% were active in any assay of this set; here they are far more common.

CC(=O)c1ccc2c(c1)C1C=CCC1C(c1cc3c(cc1Br)OCO3)N2 (configuration not stated)	none
COc1cc(C(=O)Nc2ccccc2N2CCOCC2)ccc1OCc1c(C)noc1C	NR3A LBD binder 12
Cc1ccc2nc(-c3ccc(N)cc3)sc2c1	none
O=C(N/N=C/c1ccc(Cl)c([N+](=O)[O-])c1)c1ccc2nc[nH]c2c1	NR3A LBD binder 13.1
CC(=O)N1Cc2[nH]c3ccccc3c2CC1C(=O)O (configuration not stated)	none
CCOC(=O)c1cnc2ccc(OC)cc2c1NCc1ccccc1	none
COc1ccc(/C(C)=N/N=C(\C)c2ccc(OC)cc2OC)c(OC)c1	NR3A LBD binder 12
CC1=NOC(=O)/C1=C/c1ccc(O)c(Cl)c1	NR3A LBD binder 20.4
COc1cc(/C=C2\SC(=Nc3ccc(O)cc3)NC2=O)cc(OC)c1OC	none (no result: aDG glyco up, FAS TE block)
Cc1cc2nc3n(c2cc1C)CC1CC(C(=O)NCCc2cccs2)N(C)C31 (configuration not stated)	NR3A LBD binder 13
O=c1cc(-c2ccc(O)c(O)c2)oc2cc(O)c([C@@H]3O[C@H](CO)[C@@H](O)[C@H](O)[C@H]3O)c(O)c12	NR3A LBD binder 19
Cc1cc(O)c2c(-c3ccccc3)cc(=O)oc2c1	none
CCOc1ccc2nc(N/C(N)=N/C(=S)Nc3ccc(C)c(C)c3)nc(C)c2c1	NR3A LBD binder 20.1
O=C(NCc1ccco1)c1cc(S(=O)(=O)NC2CC2)ccc1Br	none
CCOC(=O)c1sc(NC(=O)CSc2n[nH]c(-c3ccncc3)n2)c(C#N)c1C	none
CCn1cc(C(=O)NC(C)C)c(=O)c2cc(F)c(N3CCN(C(=O)c4ccco4)CC3)cc21	NR3A LBD binder 11.9
CCOc1ccc(/C(O)=C2/C(=O)C(=O)N(CCN(C)C)C2c2ccccc2)cc1Cl (configuration not stated)	none
COc1ccc(OC)c(NC(=O)Nc2ccc3[nH]ccc3c2)c1	NR3A LBD binder 11
Cc1ccc(NC(=O)c2cccs2)cc1[N+](=O)[O-]	none
CC(=O)c1cccc(NC(=O)c2cc(-c3cccs3)on2)c1	none
COc1ccccc1CC(=O)N1CCC(n2nccc2NC(=O)C2CCOC2)CC1 (configuration not stated)	NR3A LBD binder 10.2
CCCCCCCCCCOC(=O)Cn1c(COc2ccc(Cl)cc2)[n+](C)c2ccccc21	NR3A LBD binder 20.7
C/C(=N\Nc1nc(C)cc(C)n1)c1ccc(N2CCOCC2)cc1	none
CCOC(=O)c1cc2c(=O)n3cccc(C)c3nc2n(CC(C)C)c1=NC(=O)c1ccco1	none
O=c1nc(Nc2ccc(Br)cc2)sc2ccc([N+](=O)[O-])cc12	NR3A LBD binder 13
Cn1c(C(=O)c2ccccc2[N+](=O)[O-])nc2ccccc21	none
Cc1ccc(-c2nc3ncccc3o2)cc1NC(=O)COc1ccccc1	none
COC(=O)c1ccc(NC(=S)NCCc2ccccc2C)cc1	NR3A LBD binder 28.6
Cc1ccc2oc(-c3cccc(NC(=O)/C=C/c4cccc([N+](=O)[O-])c4)c3C)nc2c1	NR3A LBD binder 17
Cc1sc(NC(=O)Cc2ccc3c(c2)OCO3)nc1-c1ccc2c(c1)CCN2C(=O)c1ccc(F)cc1	none
CS(=O)(=O)Nc1ccc(C(=O)Nc2cccc([N+](=O)[O-])c2)cc1	NR3A LBD binder 21
CCc1cc2cc(C)c(C)cc2nc1SCC(=O)NNC(=O)c1ccco1	NR3A LBD binder 13.2
COc1ccc(C(=O)O/N=C(\N)c2ccc(Br)cc2)cc1	NR3A LBD binder 20.0
CCSc1nnc(NC(=O)CCC2CCCCC2)s1	none
O=C(CNC(=O)c1ccccc1F)OC(C(=O)Nc1cc(C(F)(F)F)ccc1Cl)c1ccccc1 (configuration not stated)	none
Cc1ccc(Nc2nnc(SCC(=O)c3ccc(O)cc3O)s2)cc1	NR3A LBD binder 25.9
NS(=O)(=O)c1ccc(CCNc2nc3c(-c4cccc(F)c4)nnn3c3ccccc23)cc1	NR3A LBD binder 14.7
COc1ccccc1-c1oc2ccccc2c1-c1ccc2cc[nH]c2c1	NR3A LBD binder 21
Cc1cc(C)c(OC2(c3ccccc3)OC(=O)c3ccccc32)c(C)c1 (configuration not stated)	NR3A LBD binder 16
O=C(Nc1ccccc1)Nc1ccc2ccccc2c1	NR3A LBD binder 26
COc1ccc(-c2nc(N3CCCCCC3)sc2C(=O)c2ccccc2)cc1	none
O=C(CSc1nc(-c2ccccc2)nn1C(=O)c1ccccc1)Nc1cccc([N+](=O)[O-])c1	NR3A LBD binder 13
CC(=O)Nc1ccc(NC(=O)Nc2ccc(C)c(C)c2)cc1	NR3A LBD binder 13
O=C(COC(=O)C1CCN(c2ccc(C(F)(F)F)cn2)CC1)Nc1cccc(F)c1	NR3A LBD binder 12
O=C(Nc1ncc(S(=O)(=O)c2ccc([N+](=O)[O-])cc2)s1)c1ccc2ccccc2c1	NR3A LBD binder 22
CCc1ccc(NC(=S)N2CCCC(C(F)(F)F)C2)cc1 (configuration not stated)	none
COc1ccc(/C=C/C(=O)Oc2ccc(/C=N\NC(=O)c3ccc(F)cc3)cc2)cc1	NR3A LBD binder 15.2
Cc1ccc(-n2nnnc2SCC(=O)NC2CCS(=O)(=O)C2)c(C)c1 (configuration not stated)	NR3A LBD binder 19
Cc1sc2ncnc(SCC(=O)N(C)C3CCS(=O)(=O)C3)c2c1C (configuration not stated)	none
COc1cccc(Nc2nc(-c3sc(N)nc3C)cs2)c1	none
O=S(=O)(/N=C(/Nc1ccccn1)c1ccccc1)c1ccc(F)cc1	none
CN1C(C(=O)NCc2ccco2)CC2Cn3c(nc4cc(Cl)c(Cl)cc43)C21 (configuration not stated)	none
O=c1c2ccccc2oc2cc(Br)ccc12	NR3A LBD binder 12.6
N#Cc1c(N)nc2c(c1-c1ccncc1)CCCCCC2	NR3A LBD binder 36
COc1ccc(C(=O)Nc2ccc(OC)c([N+](=O)[O-])c2)cc1Br	NR3A LBD binder 30.4
CCCCC[C@H](C)N1C[C@H](COCc2ccccc2)Oc2cc(N3CCC[C@@H]3CO)ccc2S1(=O)=O	none (no result: NR3A LBD binder)
CCn1c(-c2csc(-c3ccccc3)n2)n[nH]c1=S	none
COC(=O)Cn1c(=O)c2c(n(Cc3ccccc3)c1=O)N/C(=C/c1ccc(Br)cc1)C2=O	none
Nc1nc2c(-c3ccc(Br)cc3)nnn2c2ccccc12	NR3A LBD binder 37.2
O=C(C(=O)c1cc(Br)ccc1O)c1cc(Br)ccc1O	NR3A LBD binder 19.8
S=C(NN=C(C1CC1)C1CC1)Nc1ccccc1	NR3A LBD binder 11.2
CC(=NNc1nc2ccccc2s1)c1ccncn1	none
CCOC(=O)C1C(C(=O)OC)=C(c2ccc(OC)cc2)c2ccccc2N1S(=O)(=O)C(F)(F)F (configuration not stated)	NR3A LBD binder 11
Cc1nn(-c2ccc(Cl)cc2)c(NC(=O)C(C)C)c(-c2ccccc2)c1=O	none
